# Data as given in PubChem BioAssay AID623868 (Vanderbilt High Throughput Screening Facility, 2012).
# Screen size: about 2,100 compounds; about 760 (36%) were called active. A selection follows. Unmarked numbers belong to inactive results.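 Rule for the calls: active = thallium-flux fluorescence traces judged by eye to show enhanced or reduced glutamate response, manual score 1 or -1, so both directions (some results past the limit were not filed as active); inactive = the rest, including fluorescent or raised-baseline compounds.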
# Assay: non-GIRK thallium flux modulation in mGlu8 cells, confirmation, counter-screen for GIRK activator project, cell-based, HEK-293 rmGlu8, no GIRK (AID 623868);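 note: extra codes mark interference with 3 for fluorescent and 4 for baseline rise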
# Conditions: thallium flux fluorescence, at 10 µM, actives lie on both sides, codes: 1 enhancer, -1 blocker, 0 none, thallium stimulus containing EC20 glutamate
row,Compound,manual score
1,Cc1sc2nc(C(C)C)nc(SCC(=O)N3c4ccccc4CC3C)c2c1C (configuration not stated),1 (active)
2,CCOc1ccc(NC(=O)NC23CC4CC(CC(C4)C2)C3)cc1,0
3,Cc1oc(-c2ccccc2F)nc1CS(=O)(=O)CC(=O)NCCN(C)C1CCCCC1,0
4,COc1c2occc2c(OC)c2c(=O)cc(C(F)(F)F)oc12,0
5,Cc1ccc(C(=O)NC(=S)Nc2ccccc2C(F)(F)F)cc1,1 (active)
6,CN(C)CCNc1ncnc2c1cnn2-c1ccc(Cl)cc1,0
7,CCOC(=O)C1=C(C)NC2=C(C(=O)C(C(=O)OCC)C(c3cccc(OC)c3)C2)C1c1ccccn1 (configuration not stated),-0.5
8,CC(=O)c1cccc(NC(=S)NC(=O)c2cccc(C)c2)c1,0.5
9,CCN1c2ccccc2-c2nc3ccccc3n2C1c1ccco1 (configuration not stated),0
10,CCOC(=O)CSc1nc2c(sc(=S)n2-c2ccccc2OC)c(=O)n1Cc1ccco1,-0.5
11,CCOC(=O)c1c(NC(=O)C2C3C=CC(C3)C2C(=O)O)sc2c1CCC(CC)C2 (configuration not stated),0
12,Cc1ccc(C2CC2c2n[nH]c(=S)n2-c2ccc(C)cc2)cc1 (configuration not stated),1 (active)
13,CCOC(=O)C1=C(c2ccccc2)NC(SC)=C(C#N)C1c1ccco1 (configuration not stated),0
14,CCOC(=O)Cc1csc(NC(=S)NC(=O)c2ccccc2Br)n1,1 (active)
15,COc1ccc(-c2c(S(=O)(=O)c3ccccc3)cnn2-c2ccccc2)cc1,0
16,CCC(Sc1ccc2nnc(-c3ccc(F)cc3)n2n1)C(=O)OC (configuration not stated),-1 (active)
17,CN(C)c1nc2ccccc2c(N)c1-c1ccccc1,0
18,CCOC(=O)C1=C(C)Nc2nnnn2C1c1ccccc1Cl (configuration not stated),-1 (active)
19,O=C(NC(=S)N1CCN(c2ccc(Cl)cc2[N+](=O)[O-])CC1)c1cccs1,1 (active)
20,CC(C)(C)OC(=O)COc1cc(O)c2c(=O)cc(-c3ccccc3)oc2c1,0
21,CCc1cc(C(=O)NNC(=S)Nc2cc(C)ccc2C)cs1,1 (active)
22,C=CCNCc1cccn1-c1sc2c(c1C#N)CCCC2,0

row,Compound,manual score
1,CC(C)Cn1cnc2sc3c(c2c1=N)CCCC3,0
2,COc1cc(/C=C2\SC(=S)NC2=O)ccc1OS(=O)(=O)c1ccccc1,1 (active)
3,COC(=O)c1sc(NC(=S)NC(=O)c2cccc(C)c2)nc1C,1 (active)
4,COc1ccc(Cn2nnnc2C(c2ccc(F)cc2)N2CCN(C3CCCC3)CC2)cc1 (configuration not stated),0
5,O=C(N/N=C/c1c(Cl)cccc1Cl)c1cccc(F)c1,0
6,CN1C(=O)c2oc3ccccc3c(=O)c2C1c1ccccn1 (configuration not stated),0
7,CCC1CCCCN1C(=S)NC(=O)c1ccc([N+](=O)[O-])cc1 (configuration not stated),1 (active)
8,O=C(NC(=S)N1CCCc2ccccc21)c1ccccc1,1 (active)
9,COc1ccc(C(=O)Nc2ccc(S(=O)(=O)NCc3ccco3)cc2)cc1OC,-0.5
10,CCOc1ccc(Nc2ncnc(N)n2)cc1,0
11,CCNC(=S)N/N=C(\C)c1ccc(Cl)s1,1 (active)
12,O=c1c2c(nc3c(-c4cccc(Br)c4)c[nH]n13)CCCC2,0
13,O=C(Nc1ccccc1-c1nnn(CC(=O)N2CCc3ccccc3C2)n1)C1CCC1,-1 (active)
14,CCOC(=O)Cn1c(=O)oc2cc(S(=O)(=O)Nc3ccc(N(CC)CC)cc3C)ccc21,0
15,O=C(Nc1ccc(Br)cc1)C1CCC(=O)N1Cc1ccccc1Cl (configuration not stated),0
16,O=C(NC(=S)Nc1ccc(Oc2ccc(Cl)cc2)cc1)c1ccccc1,0
17,CCCCn1c(-c2csc3c2CCCC3)n[nH]c1=S,0
18,CSCSC1=C(C#N)C(c2ccccc2Cl)C(C(C)=O)=C(C)N1 (configuration not stated),-1 (active)
19,Nn1c(SC/C=C/c2ccccc2)nnc1-c1ccccn1,0
20,COc1ccc(OC)c(-c2c3cc(O)c(=O)cc-3oc3cc(O)c(O)cc23)c1,0
21,Fc1ccccc1CNC(=S)Nc1ccc(Cl)cc1,0
22,CCN(CC)CC(O)COc1ccccc1C(=O)CCc1ccccc1 (configuration not stated),0

row,Compound,manual score
1,CN(C)Cc1c(O)ccc2occ(C(O)c3ccccc3)c12 (configuration not stated),0
2,CCOC(=O)c1cccc(NC(=O)CSc2nnc(C3CCCCC3)n2C)c1,-1 (active)
3,CC1CCCC(NC(=S)Nc2ccc(SC(F)F)cc2)C1C (configuration not stated),0
4,O=c1[nH]c(CS(=O)(=O)c2ccccc2)nc2ccccc12,0
5,O=C(C1CCCN1S(=O)(=O)c1cccc2cccnc12)N1CCc2ccccc21 (configuration not stated),0
6,Cc1cc(NC(=O)COc2ccc(Cl)cc2Cl)n(-c2ccccc2)n1,0
7,CC(=C/c1ccccc1)/C=N/n1c(-c2ccco2)n[nH]c1=S,1 (active)
8,Cc1ccc(OCC(=O)NNC(=O)C(=O)NC(C)(C)C)cc1,1 (active)
9,Cc1c(C)[n+](=O)c2c(n1[O-])CCC2,0
10,Cc1ccn2c(NC3CCCCC3)c(C(C)C)nc2c1,0
11,CCCCC(=O)Nc1ncc2c(n1)CC(C)(C)CC2=O,0
12,CC1CCCC(n2c(=S)[nH]c3ccccc3c2=O)C1C (configuration not stated),3
13,COC(=O)c1ccccc1NC(=S)NC(=O)c1ccccc1,1 (active)
14,CC(=O)/C(=N\Nc1ccc(Cl)cc1Cl)Sc1cccc2cccnc12,1 (active)
15,O=c1c2ccccc2nc(SCc2cn3ccsc3n2)n1-c1ccc(F)cc1,-1 (active)
16,O=C(NCc1cccs1)c1cccnc1C(=O)O,0
17,CCOC(=O)c1[nH]c(C)c(C(=O)NC2CCCCC2)c1C,0
18,CCc1cccc(NC(=O)CSC2=NS(=O)(=O)c3ccccc32)c1,0
19,Cc1nc(N2CCN(C(=O)COc3ccccc3)CC2)c2c(C)c(C)sc2n1,-1 (active)
20,O=C(Nc1cc(Cl)ccc1Oc1ccccc1)c1ccccc1F,0
21,Cc1ccc(NC(=O)COC(=O)/C=C/c2ccco2)cc1S(=O)(=O)N(C)C,0
22,CC1(C)CC2CC(C)(CN2c2ncnc3ccccc23)C1 (configuration not stated),0

row,Compound,manual score
1,C/C(=N\O)C(C)NC(=O)c1ccccc1 (configuration not stated),0
2,CCOc1ccc(C(C)=O)cc1N1C(=O)C2C(C1=O)C1C=CC2C12CC2 (configuration not stated),0
3,c1csc(CCNc2ncnc3sc4c(c23)CCC4)c1,-1 (active)
4,Cc1ccc(NC(=S)NNc2ncc(C(F)(F)F)cc2Cl)c(C)c1,1 (active)
5,Cc1cc(C)c2c(c1)/C(=N/NC(=S)Nc1ccc(F)cc1)CCC2,0
6,Cn1c(N2CCCC2)nc2c1c(=O)n(Cc1ccc(Cl)cc1)c(=O)n2C,0
7,O=c1[nH]c(NCCO)nc2c1C1(CCCCC1)Cc1ccccc1-2,0
8,COc1ccc2nc(/N=C/c3c(C)[nH]n(-c4ccc(C)cc4)c3=O)sc2c1,1 (active)
9,COc1ccc(OCc2nc(N)nc(Nc3ccccc3)n2)cc1,0
10,CC1=NN(/C(=N\c2nnc(C)s2)Nc2ccccc2)[C@H](c2cccc3ccccc23)S1,1.5
11,CCOC(=O)CSc1nc2ccc(Nc3nc(N4CCOCC4)nc(N4CCOCC4)n3)cc2s1,0
12,O=C(NC(=S)Nc1ccccc1N1CCOCC1)c1ccco1,1 (active)
13,Clc1ccc(OCCn2ccnc2)c(Cl)c1,0
14,Cc1ccccc1-n1nnc2c(=O)oc3ccccc3c21,-1 (active)
15,Cc1ccc(C(=O)NNc2nc3ccccc3nc2C(F)(F)F)cc1,1 (active)
16,CC1Oc2ccccc2C=C1/C=N/NC(=O)c1ccccc1 (configuration not stated),0
17,COc1cccc(CNCCNC(=O)c2ccco2)c1OC,0
18,Cc1ccc(C)c(N=C2CCCN2Cc2ccccc2)c1C#N,-1 (active)
19,COc1cc(NC(=O)C(=O)NNC(=O)C2CCCCC2)c(OC)cc1Cl,1 (active)
20,CCOc1ccccc1N1CCN(C(=O)c2cc3c(s2)CCC3)CC1,-1 (active)
21,COc1c(Cl)cc(Cl)cc1CNCCNCC(C)O (configuration not stated),0
22,CC(/C=N/n1c(-c2ccccc2)n[nH]c1=S)=C\c1ccco1,1 (active)

row,Compound,manual score
1,Cc1cccc2sc(NC(=O)Cn3cccc3)nc12,1 (active)
2,COc1ccc(C(=O)N2C(=S)NC(=O)/C2=C\c2ccc(C)cc2)cc1,0.5
3,Nc1c(-c2ccccc2)cnn1-c1ccc(C(=O)O)cc1,0
4,O=C(Nc1nc(=O)c2ccccc2s1)c1ccccc1,1 (active)
5,O=C(O)CN=C(NS(=O)(=O)c1ccccc1)c1ccccc1,0
6,Cc1ccccc1NC(=S)NC(=O)CCc1ccccc1,1 (active)
7,O=C(Nc1cccc(S(=O)(=O)c2cccc(NC(=O)C3CC3)c2)c1)C1CC1,0.5
8,CCc1cccc(NC(=O)CCSCCC(=O)Nc2cccc(CC)c2)c1,0
9,CCN(C(=O)c1cc(Cl)ccc1OC)C1CCCCC1,0
10,Cc1cc(NC(=O)c2c(F)cccc2Cl)n(-c2nc3ccccc3[nH]2)n1,0
11,Cc1cc(C(F)(F)F)c2c(=O)[nH]c(=O)n(Cc3ccccc3)c2n1,0
12,O=C(NC(=S)N1CCN(c2ccc(Cl)cc2[N+](=O)[O-])CC1)c1ccco1,1 (active)
13,COc1ccccc1CNC(=O)c1c(N)n(CCCN2CCOCC2)c2nc3ccccc3nc12,0
14,Cc1ccc(SC(C)C(=O)Nc2ccc(S(=O)(=O)N3CCOCC3)cc2)cc1 (configuration not stated),0
15,Cc1ccc2nc(NC(=S)NC(=O)c3cccs3)sc2c1,0.5
16,COc1ccc(C(=O)NC(=S)N(Cc2ccccc2)Cc2ccccc2)cc1,1 (active)
17,CCN(CC)c1ccc2cc(C=O)c(=O)oc2c1,3
18,CN1CCN(c2ccccc2NS(=O)(=O)c2ccc3c(c2)CCN3C(=O)C2CCC2)CC1,0
19,CC12CCC(C(=O)N(CSC(=S)N/N=C\c3ccccc3Cl)C1=O)C2(C)C (configuration not stated),1 (active)
